CIT2-GFP yeast – alters CIT2-GFP fluorescence in TOR pathway yeast screen; GFP response vs DMSO, % at 10 µM; AID 2029; 320,000 tested, 0.065% active; S. cerevisiae CIT2-GFP strain, flow cytometry, 3 h; 100 means same as DMSO wells;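 active = GFP response relative to DMSO above a set limit, near the screen mean plus 3 SD, cut at about 150% in these data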;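 also: ratio of well median GFP fluorescence to mean of DMSO wells on the plate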
LAP4-GFP MLPCN – alters LAP4-GFP fluorescence in TOR pathway yeast screen | S. cerevisiae LAP4-GFP multiplex, flow cytometry GFP, 3 h; median GFP as percent of DMSO wells | GFP response vs DMSO, % at 10 µM | 320,000 tested, 0.34% active | AID 2023;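 active = GFP response vs DMSO above a set limit, about the screen mean plus 3 SD, cut at about 150% in these data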
AGP1 TOR yeast – modulators of TOR pathway AGP1-GFP in S. cerevisiae | S. cerevisiae AGP1-GFP multiplex flow cytometry, 3 h; GFP as percent of DMSO wells | GFP response vs DMSO, % at 10 µM | 320,000 tested, 0.02% active | AID 2066;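 active = GFP response relative to DMSO above a set limit, near screen average plus 3 SD, cut at about 150% in these data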;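 also: median GFP channel fluorescence of the gated AGP1 strain per well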
Efflux pump inh – inhibitors of Candida antifungal efflux pumps expressed in yeast. S. cerevisiae Candida pump triplex, Nile Red efflux. inhibition, % at 10 µM. 330,000 tested, 0.44% active. AID 485275;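 active = plate passing quality check with inhibition over a set limit, or well fluorescence over plate mean plus 4 SD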;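 also: Nile Red retained in pooled yeast measured as flow cytometry median fluorescence; 0% = buffer negative control and 100% = Enniatin B positive control; higher means more Nile Red kept so more efflux inhibition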
RPL19A-GFP yeast – modulators of TOR pathway RPL19A-GFP in S. cerevisiae; 330,000 tested, 0.3% active; AID 2025; S. cerevisiae RPL19A-GFP strain, flow cytometry, 3 h; hits give low values; percent response vs DMSO, % at 10 µM;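 active = percent response vs DMSO below 50%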;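 also: median channel GFP fluorescence of the barcoded RPL19A-GFP strain; ratio of sample median GFP to plate DMSO average so 100% = DMSO; lower means less RPL19A-GFP as with rapamycin TOR inhibition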
MEP2-GFP yeast – modulators of TOR pathway MEP2-GFP in S. cerevisiae | S. cerevisiae MEP2-GFP strain, flow cytometry GFP, 3 h; 100% = DMSO control level | AID 2016 | GFP response vs DMSO, % at 10 µM | 330,000 tested, 0.51% active;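 active = GFP response versus DMSO above a set limit, roughly screen mean plus 3 SD, cut at about 180% in these data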;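 also: median GFP fluorescence of the barcode-gated MEP2-GFP cells per well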
LAP4-GFP pick2 – yeast LAP4-GFP modulation, second cherry pick; shares compounds with LAP4-GFP MLPCN; S. cerevisiae LAP4-GFP strain, flow cytometry GFP, 3 h; GFP response vs DMSO, % at 10 µM; 590 tested, 20% active;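 active = GFP signal as percent of the solvent control above about 150%, meaning raised reporter expression, limit read from the data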;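 also: ratio of well median GFP fluorescence to plate DMSO mean so 100% = DMSO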
MEP2-GFP pick2 – reconfirmed MEP2-GFP TOR pathway modulator in yeast; shares compounds with LAP4-GFP MLPCN; S. cerevisiae MEP2-GFP strain, flow cytometry GFP, 3 h; GFP response vs DMSO, % at 10 µM; 590 tested, 10% active;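 active = GFP signal above 150% of the solvent control wells, that is a rise of more than half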;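 also: median channel GFP fluorescence of all gated yeast cells per well; ratio of median GFP to plate DMSO average so 100% = DMSO level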
RPL19A GFP CP2 – yeast RPL19A-GFP TOR reporter modulation, second cherry pick | shares compounds with LAP4-GFP MLPCN | AID 2623 | GFP response vs DMSO, % at 10 µM | S. cerevisiae RPL19A-GFP strain, flow cytometry GFP, 3 h; hits give low values; 100% means same as DMSO wells | 590 tested, 3% active;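 active = under 65% GFP response relative to DMSO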;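 also: median GFP channel fluorescence per well over the all cells gate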
CIT2-GFP pick2 – second confirmation of modulators of TOR reporter CIT2-GFP in yeast. shares compounds with LAP4-GFP MLPCN. S. cerevisiae CIT2-GFP strain, flow cytometry GFP, 3 h; DMSO control wells read 100%. GFP response vs DMSO, % at 10 µM. 590 tested, 8% active. AID 2624;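 active = GFP response vs DMSO above about 150%, limit read from the data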;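 also: median green fluorescence per well over all gated yeast cells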
AGP1 GFP CP2 – reconfirmed modulator of AGP1-GFP TOR reporter in yeast. shares compounds with LAP4-GFP MLPCN. S. cerevisiae AGP1-GFP strain, flow cytometry GFP, 3 h. percent response vs DMSO, % at 10 µM. 590 tested, under 10 active. AID 2643;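 active = over 150 percent of DMSO response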;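 also: median GFP channel fluorescence over all cells without mother daughter split; sample median GFP divided by mean DMSO control so 100% equals DMSO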
s288c autofluor – compound is autofluorescent in yeast s288c cells; shares compounds with LAP4-GFP MLPCN; S. cerevisiae s288c, 520 nm autofluorescence, flow cytometry, 3 h; hits give high values; zero means same as solvent-only cells; fluorescence change (kMESF span) at 33 µM; 610 tested, under 10 active; AID 2757;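 active = fluorescence span over the dose series, or activity score, above about 33, limit read from the data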
Yeast autofl DR – yeast s288c autofluorescence artifact in dose response | shares compounds with LAP4-GFP MLPCN | S. cerevisiae s288c parental, compound autofluorescence, flow cytometry, 3 h | fluorescence change (span) at 33 µM | 110 tested, under 10 active | AID 488829;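 active = fluorescence change span, or the activity score built from it, above 25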
TORC1 bypass – wildtype yeast growth loss with TORC1 bypass cells unaffected; shares compounds with LAP4-GFP MLPCN; S. cerevisiae BY4741 spot growth rating, 48-72 h; hits give low values; growth rating (0-3) at 30 µM; 120 tested, under 10 active;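 active = growth rating at most 1 for wild type yeast while the TORC1 bypass strain still grows fully, rated 3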
An asterisk follows results filed as active; . = no result shown. The list is not random: actives were taken first. Their share in the collection is about 1.3%.

SMILES | CIT2-GFP yeast | LAP4-GFP MLPCN | AGP1 TOR yeast | Efflux pump inh | RPL19A-GFP yeast | MEP2-GFP yeast | LAP4-GFP pick2 | MEP2-GFP pick2 | RPL19A GFP CP2 | CIT2-GFP pick2 | AGP1 GFP CP2 | s288c autofluor | others
CCCCOc1ccc(C(=O)NNC(=S)NC(=O)CC)cc1 | 77 | 299* | 95 | 0 | 89 | 117 | 331* | 155* | 105 | 167* | 108 | 1.4
CN(C(=O)COC(=O)CNC(=O)c1ccc2ccccc2c1)c1c(N)n(Cc2ccccc2)c(=O)[nH]c1=O | 103 | 100 | 103 | 0 | 100 | 106 | . | . | . | . | . | .
COc1cc(SSc2cc(OC)cc([N+](=O)[O-])c2N)c(N)c([N+](=O)[O-])c1 | 108 | 236* | 88 | 0 | 58 | 83 | . | . | . | . | . | 1
O=C1CC(Cc2ccccc2)C(=O)N1Cc1ccco1 (configuration not stated) | 103 | 118 | 106 | 0 | 101 | 105 | . | . | . | . | . | .
O=C(CC(=O)c1ccccc1)Nc1ccccc1 | 82 | 92 | 89 | 0 | 89 | 95 | 106 | 102 | 101 | 101 | 98 | .
O=C(OCn1ncc(Br)c(Br)c1=O)c1c(F)cccc1F | 81 | 227* | 93 | 0 | 87 | 85 | . | . | . | . | . | 0.31 | Yeast autofl DR=0.15;TORC1 bypass=3
CCc1c(C)nc2c(-c3ccccc3OC)c(C)[nH]n2c1=O | 98 | 92 | 101 | 0 | 101 | 101 | . | . | . | . | . | .
CCc1ccc(C(=O)/C=C/c2ccc([N+](=O)[O-])o2)cc1 | 155* | 215* | 78 | 0 | 99 | 185* | . | . | . | . | . | 4.2
OCCC#Cc1c(-c2ccsc2)sc2ccccc12 | 96 | 159* | 88 | 0 | 86 | 99 | 108 | 119 | 90 | 104 | 99 | .
CCN(CC)C(=S)SSC(=S)N(CC)CC | 68 | 187* | 76 | 0 | 89 | 110 | 181* | 131 | 93 | 110 | 99 | 0.4

Screening results: PubChem, NMMLSC
